Several values for one entry are separate records, joined by “and”; a condition that tells them apart may be missing. Equal values may be shown once. Results filed as inconclusive are left out. A call without a number means that no potency is given here. More than one record can exist for a structure, and the calls need not agree. Activity calls are given as the source filed them. The call rests on the fitted dose curve.
Molecular target: 5-hydroxytryptamine receptor 2A (Homo sapiens) (UniProt P28223)
Sequence (P28223 whole entry, looked up): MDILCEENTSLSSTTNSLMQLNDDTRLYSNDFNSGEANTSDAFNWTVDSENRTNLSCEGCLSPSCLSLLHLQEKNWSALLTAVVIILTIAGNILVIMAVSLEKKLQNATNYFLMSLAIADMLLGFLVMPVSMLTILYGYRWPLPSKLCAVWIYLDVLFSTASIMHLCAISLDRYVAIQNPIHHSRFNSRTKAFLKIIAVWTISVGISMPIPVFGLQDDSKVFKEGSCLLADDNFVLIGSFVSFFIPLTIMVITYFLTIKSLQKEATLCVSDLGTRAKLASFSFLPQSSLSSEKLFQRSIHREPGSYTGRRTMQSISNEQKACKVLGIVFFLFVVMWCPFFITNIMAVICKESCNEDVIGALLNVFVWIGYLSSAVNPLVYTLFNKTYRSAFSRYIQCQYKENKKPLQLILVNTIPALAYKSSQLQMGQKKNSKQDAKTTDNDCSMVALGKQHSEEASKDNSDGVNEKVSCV
Assay: 5-hydroxytryptamine receptor 2A (HTR2A) small molecule antagonists, cell-based qHTS assay (AID 1963586); further: nearly all actives have a fitted effect of over 45% in size
Settings: HTR2A-CHO cells, DOI-induced calcium flux, fluorescence; series mostly up to 61.5 µM; activity, negative = inhibition: at the top concentration
How it was run: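 Antagonist-mode intracellular calcium assay: DOI (4 nM) added after 5 min compound pre-incubation at room temperature to dye-loaded HTR2A-CHO cells. Fluorescence followed for 3 min, sampled every second.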
Potency means the concentration at half of the fitted maximal effect.

Structure (SMILES)	Potency	activity, negative = inhibition
O=c1n(CC2CO2)c(=O)n(CC2CO2)c(=O)n1CC1CO1 (centres undefined)	inactive	
CC(=O)OCC(=O)[C@@]12N=C(C)O[C@@H]1C[C@H]1[C@@H]3CCC4=CC(=O)C=C[C@]4(C)[C@H]3[C@@H](O)C[C@@]12C	inactive	
CCCCC(CC)COC(=O)C(C#N)=C(c1ccccc1)c1ccccc1 (centres undefined)	inactive	
OC1CCCCC1	inactive	
Cc1cc(=O)[nH]c(=S)[nH]1	inactive	
O=c1c(O)c(-c2ccc(O)cc2)oc2cc(O)cc(O)c12		-2.48% [at 28.5 µM] (inactive)
COCCOCCOC	inactive	
C=C(C)C(=O)OCCCCCC	inactive	
C=C(C)C1CC=C(C)C(OC(C)=O)C1 (centres undefined)	inactive and 3.75 µM (active)	
C=C1C2CCC(C2)C1(C)C (centres undefined)	inactive	
CC(=O)Nc1ccc(C(=O)CCl)cc1	inactive	
C=CC(C)(CCC=C(C)C)OC(C)=O (centres undefined)	inactive	
C[C@]12C[C@H](O)[C@H]3[C@@H](CCC4=CC(=O)CC[C@@]43C)[C@@H]1CC[C@@H]2C(=O)CO	inactive	
CCCCCCCC(=O)OC	inactive	
O=C(Cl)c1c(Cl)c(Cl)c(C(=O)Cl)c(Cl)c1Cl	inactive	
COC(=O)CCCCC(=O)OC		3.22% (inactive)
CCCN(CCC)C(=O)SCC	inactive	
C=C(C#N)C(=O)OCC		-5.37% (inactive)
C[Si]1(C)O[Si](C)(C)O[Si](C)(C)O[Si](C)(C)O1	inactive	
CCCCCCCCCCC(CO)CCCCCCCC (centres undefined)		3.07% [at 28.5 µM] (inactive)
COC(C)COC(C)COC(C)CO (centres undefined)	inactive	
Brc1ccc(Oc2ccc(Br)cc2)cc1	inactive	
O=C1CCCCCCCCCCCN1	inactive	
CCCC(O)C(CC)CO (centres undefined)	inactive	
CC1COC(=O)O1 (centres undefined)	inactive	
O=C(CC(C(=O)OC1CCCCC1)S(=O)(=O)O)OC1CCCCC1 (centres undefined)	inactive	

Molecular target: 5-hydroxytryptamine receptor 2A (Homo sapiens) (UniProt P28223)
Assay: 5-hydroxytryptamine receptor 2A (HTR2A) small molecule agonists, cell-based qHTS assay (AID 1963587); further: nearly all actives have a fitted effect of over 30% in size
Settings: HTR2A-CHO cells, calcium flux fluorescence, agonist mode; series mostly up to 76.8 µM; activation: at the top concentration
How it was run: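 HTR2A-CHO cells, plated 18 h at 37 C/5% CO2, dye-loaded 1 h at 37 C; compounds in DMSO added by pin tool (agonist mode). Intracellular calcium flux read as kinetic fluorescence on FDSS over 2 min at 1 s intervals.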

Structure (SMILES)	Potency	activation
CCC(C)OC(=O)c1ccc(O)cc1 (centres undefined)	inactive	
O=c1n(CC2CO2)c(=O)n(CC2CO2)c(=O)n1CC1CO1 (centres undefined)	inactive	
CC(=O)OCC(=O)[C@@]12N=C(C)O[C@@H]1C[C@H]1[C@@H]3CCC4=CC(=O)C=C[C@]4(C)[C@H]3[C@@H](O)C[C@@]12C	inactive	
CCCCC(CC)COC(=O)C(C#N)=C(c1ccccc1)c1ccccc1 (centres undefined)	inactive	
OC1CCCCC1	inactive	
Cc1cc(=O)[nH]c(=S)[nH]1	inactive	
O=c1c(O)c(-c2ccc(O)cc2)oc2cc(O)cc(O)c12	inactive	
COCCOCCOC	inactive	
C=C(C)C(=O)OCCCCCC	inactive	
C=C(C)C1CC=C(C)C(OC(C)=O)C1 (centres undefined)	inactive	
C=CC(C)(CCC=C(C)C)OC(C)=O (centres undefined)	inactive	
C[C@]12C[C@H](O)[C@H]3[C@@H](CCC4=CC(=O)CC[C@@]43C)[C@@H]1CC[C@@H]2C(=O)CO	inactive	
CCCCCCCC(=O)OC	inactive	
O=C(Cl)c1c(Cl)c(Cl)c(C(=O)Cl)c(Cl)c1Cl	inactive	
COC(=O)CCCCC(=O)OC	inactive	
CCCN(CCC)C(=O)SCC	inactive	
C=C(C#N)C(=O)OCC	inactive	
C[Si]1(C)O[Si](C)(C)O[Si](C)(C)O[Si](C)(C)O1	inactive	
O=[Se](O)O	19.5 µM (active)	-0.26% [at 15.9 µM] (inactive)
CCCCCCCCCCC(CO)CCCCCCCC (centres undefined)	inactive	
COC(C)COC(C)COC(C)CO (centres undefined)	inactive	
Brc1ccc(Oc2ccc(Br)cc2)cc1	inactive	
O=C1CCCCCCCCCCCN1	inactive	
O=C(c1ccc(O)cc1)c1ccc(O)cc1O	inactive	
CCCC(O)C(CC)CO (centres undefined)	inactive	
CC1COC(=O)O1 (centres undefined)	inactive	
O=C(CC(C(=O)OC1CCCCC1)S(=O)(=O)O)OC1CCCCC1 (centres undefined)	inactive	
